Most compounds without a hit are left out; they make up all but 1.6% or so of the library.
KCNQ2 inh: rat KCNQ2 potassium channel inhibitors, primary screen, cell-based, CHO-K1, FluxOR thallium flux, B-score; AID 2156, 2009; 310,000 tested, 1.1% active; B-score at 10 µM; 20 min; hits give low values; Potassium voltage-gated channel subfamily KQT member 2 (Rattus norvegicus), O88943;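 active = fluorescence ratio B-score at most minus 3 library SDs, with starting brightness B-score within 2 library SDs, cut at about -5.5 in these data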
KCNQ2 enhance: potentiators of rat KCNQ2 potassium channel | 310,000 tested, 0.54% active | B-score at 10 µM | CHO-K1 KCNQ2, FluxOR thallium flux fluorescence; hits give high values | AID 2239, 2010;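 active = fluorescence ratio B-score at least 3 SD of library B-scores, with initial fluorescence B-score within 3 of them, cut at about 5.3 in these data; same plate scores as AID 2156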;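 also: B-score of peak minus minimum over baseline fluorescence ratio after K+ and Tl+ stimulus; positive B-score means potentiation of KCNQ2 with more thallium influx and brighter signal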
Kir21 conf inh: mouse Kir2.1 channel blockers, retest, confirmation, cell-based, FluxOR thallium flux, duplicate; shares compounds with KCNQ2 enhance; Kir2.1-expressing cells, FluxOR thallium flux fluorescence; hits give low values; Tl flux remaining, % of negative control (hits give low values), % at 10 µM; 2,300 tested, 41% active;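 active = Primary-screen hit whose thallium flux fell at least 3 control SD below untreated wells in both duplicates, with normal baseline fluorescence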;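 also: 0% = blank wells without stimulus and 100% = stimulated no-compound controls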
Target sequence (P35561 whole entry, looked up): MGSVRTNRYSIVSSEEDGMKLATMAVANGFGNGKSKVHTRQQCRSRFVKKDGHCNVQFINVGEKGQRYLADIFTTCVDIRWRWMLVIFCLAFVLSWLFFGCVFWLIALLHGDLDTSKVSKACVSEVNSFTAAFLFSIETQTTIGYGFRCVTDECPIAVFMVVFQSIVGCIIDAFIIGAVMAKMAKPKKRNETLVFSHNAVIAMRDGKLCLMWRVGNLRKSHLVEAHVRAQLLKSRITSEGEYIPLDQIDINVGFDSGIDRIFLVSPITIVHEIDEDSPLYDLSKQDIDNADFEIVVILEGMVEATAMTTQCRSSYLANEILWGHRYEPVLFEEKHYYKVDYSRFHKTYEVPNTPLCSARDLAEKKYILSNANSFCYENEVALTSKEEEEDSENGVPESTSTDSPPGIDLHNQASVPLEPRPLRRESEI
HEK293 Tl flux: parental HEK293 activity in Kir2.1 inhibitor counter-screen; shares compounds with KCNQ2 enhance; parental HEK293 cells, FluxOR thallium flux fluorescence; 0% = unstimulated blank wells; 2,300 tested, 19% active; FluxOR signal as % of negative control (100 = no effect), % at 10 µM; AID 2105;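 active = dye signal at least 3 control SD above or below untreated wells in both duplicates, raw fluorescence within 3, either direction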;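 also: percent is based on the flux ratio of peak minus minimum fluorescence over baseline F0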
CHO-K1 ctr: nonspecific thallium flux increase in parental CHO-K1, confirmation, counter-screen for KCNQ2 potentiator project, cell-based, FluxOR thallium flux, duplicate. activity increase over 3SD of controls, % at 10 µM. shares compounds with KCNQ2 enhance. 1,200 tested, 43% active. parental CHO-K1 cells, FluxOR thallium flux fluorescence; zero = vehicle mean+3SD, 100% = vehicle-minus-blank window;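 active = signal rise of at least 3 SD above the untreated control mean, in both duplicate wells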;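 also: counter screen of KCNQ2 potentiator hits so any rise reflects channel-independent effects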
KCNQ1 sel pot: human KCNQ1 channel potentiation off-target, confirmation, selectivity assay for KCNQ2 potentiator project, cell-based, CHO, FluxOR thallium flux | activation over 3SD threshold, % at 10 µM | shares compounds with KCNQ2 enhance | 1,200 tested, 28% active | CHO KCNQ1 stable, FluxOR thallium flux fluorescence; beyond 3SD, as % of vehicle-control signal;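 active = fluorescence ratio rise of at least 3 SD of vehicle wells above their mean, in both replicate wells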;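 also: 0% = vehicle mean plus 3 SD and 100% = vehicle minus unstimulated blank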
KCNQ2 pot conf: rat KCNQ2 channel potentiators, confirmation, cell-based, CHO, FluxOR thallium flux, duplicate; shares compounds with KCNQ2 enhance; CHO-KCNQ2 cells, FluxOR thallium flux fluorescence; potentiation, less the hit threshold, % at 10 µM; 1,200 tested, 68% active; AID 2287, 2010;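 active = fluorescence ratio rising 3 SD or more over the vehicle control mean in both replicates, plus primary screen hit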;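 also: peak minus minimum thallium fluorescence divided by baseline after K/Tl stimulus; 0% = vehicle mean plus 3 SD and 100% = vehicle minus unstimulated blank difference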
Kir2-1 sel: mouse Kir2.1 channel activation off-target, confirmation, selectivity assay for KCNQ2 potentiator project, cell-based, HEK293, FluxOR thallium flux; HEK293 Kir2.1, FluxOR thallium flux fluorescence; shares compounds with KCNQ2 enhance; activity over 3SD threshold, % at 10 µM; AID 2345, 2010; 1,200 tested, 2% active;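 active = fluorescence ratio rise of at least 3 SD above the vehicle-control mean, seen in both replicates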;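 also: 0% = vehicle mean plus 3 SD and 100% = vehicle minus no-stimulus blank window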
KCNQ2 W236L pot: potentiators of retigabine-insensitive KCNQ2 W236L, mechanism study for KCNQ2 potentiator project, cell-based, rat KCNQ2 W236L, CHO, automated patch clamp | shares compounds with KCNQ2 enhance | 940 tested, 10% active | automated patch clamp current | AID 2558, 2010 | current increase over 3SD of negative controls (%), hits give high values, % at 25 µM;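 active = current increase at least 3 SD of the untreated controls above them in both duplicate recordings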
* hit, by the source's call; i = inactive; . = not tested or not shown.

SMILES	KCNQ2 inh	KCNQ2 enhance	Kir21 conf inh	HEK293 Tl flux	others
Cn1cnnc1SCC(=O)NNC(=O)c1ccc(Cl)cc1	i	0.98	.	.
CCOC(=O)c1sc2ncnc(NCc3ccco3)c2c1C	i	14*	i	238%*	CHO-K1 ctr=23*;KCNQ1 sel pot=-29;KCNQ2 pot conf=47*;Kir2-1 sel=-31;KCNQ2 W236L pot=i
CCCCn1c(N)c(N(CCOC)C(=O)c2ccc(S(=O)(=O)N3CCCCCC3)cc2)c(=O)[nH]c1=O	i	.	.	.
O=C(Nc1ncc2c(n1)-c1ccccc1CC2)c1ccccc1	i	8.5*	i	73%*	CHO-K1 ctr=-6;KCNQ1 sel pot=73*;KCNQ2 pot conf=17*;Kir2-1 sel=-50;KCNQ2 W236L pot=i
CC(=O)c1cccc(NC(=O)C23CC4CC(C2)CC(n2cncn2)(C4)C3)c1	i	2.1	.	.
COc1cccc(/C(=N/O)C2CC2c2ccc(Cl)cc2)c1 (configuration not stated)	i	6.7*	i	i	CHO-K1 ctr=33*;KCNQ1 sel pot=-4;KCNQ2 pot conf=8.1*;Kir2-1 sel=-33;KCNQ2 W236L pot=i
CCCCCCCCC[n+]1cccc2c3ccccc3ccc21	i	.	6.5%*	i
Fc1cccc(-c2cc3nc4c(c(NCc5ccco5)n3n2)CCCC4)c1	i	.	.	.
CCOc1ccc2nc(NCCCNS(=O)(=O)c3ccccc3)c(C#N)cc2c1	i	.	.	.
CN(Cc1ccccc1)CC1CCCN(CCc2ccccc2F)C1 (configuration not stated)	i	.	.	.
Cc1ccc(C(=O)OCN2C(=O)c3ccccc3C2=O)cc1S(=O)(=O)N1CCOCC1	i	2.3	.	.
CCOC(=O)c1c(N)sc(C(N)=O)c1C	i	.	.	.
CCCCCCCn1c(=N)n(CC(=O)c2ccco2)c2ccccc21	i	1.2	56%*	i
Cc1ncc(C[n+]2csc(CCOC(=O)CC34CC5CC(CC(C5)C3)C4)c2C)c(N)n1	i	.	.	.
CCc1cc2c(nc1CC)CCN(CC/C(C)=N/OC[C@H]1O[C@H](c3ccccc3)C=C[C@@H]1Oc1ccc(OC)cc1)C2	i	.	.	.
COc1ccc(N(CC(=O)NN=C2CCCCCCC2)S(=O)(=O)c2ccccc2)cc1	i	0.29	.	.
O=C(CSc1nc2ccccc2nc1N1CCOCC1)N1CCN(c2ccccc2)CC1	i	0.21	.	.
O=C(COc1ccccc1)OC(C(=O)c1ccccc1)c1ccccc1 (configuration not stated)	i	1.7	.	.
C#CCNC(=O)C1=C[C@@H](C(C)(C)C)C[C@@H](OCc2ccc(CO)cc2)O1	i	.	.	.
CN(C)S(=O)(=O)c1ccc(NC(=O)c2c(F)cccc2Cl)cc1	i	.	.	.
Cc1cc(C)c2c(=O)n(CC(=O)NC3CCCC3)sc2n1	i	4.2	.	.
COc1ccccc1CCC(=O)OCC(=O)Nc1c(C)nn(-c2ccccc2)c1C	i	1.7	.	.
Cc1ccccc1NC(=O)N1CCN(S(=O)(=O)c2ccccc2)CC1	i	.	.	.
COC(=O)C1=C(C)N(Cc2ccccc2)C(=NCCc2ccccn2)N[C@H]1c1cccc(F)c1	i	0.46	40%*	i
COc1ccc(CN2CCN(C3CCC3)CC2CCO)c(F)c1 (configuration not stated)	i	13*	i	i	CHO-K1 ctr=-13;KCNQ1 sel pot=-18;KCNQ2 pot conf=-8;Kir2-1 sel=-27
SMILES	KCNQ2 inh	KCNQ2 enhance	Kir21 conf inh	HEK293 Tl flux	others
O=C(O)CC1(CC(=O)Nc2ccccc2N2CCOCC2)CCCC1	i	.	.	.
COc1cc(/C=C2/SC(=S)N(CC(=O)O)C2=O)ccc1OCC(=O)Nc1ccc(C)c(C)c1	i	.	i	i
Cc1cc(C)c(S(=O)(=O)Nc2ccc(O)cc2)cc1C	i	10*	.	.	CHO-K1 ctr=-11;KCNQ1 sel pot=1.5*;KCNQ2 pot conf=40*;Kir2-1 sel=-81;KCNQ2 W236L pot=i
O=C1c2ccc3c4c(ccc(c24)C(=O)N1c1ccc(O)cc1)C(=O)N(c1ccc(O)cc1)C3=O	i	11*	i	i	CHO-K1 ctr=2.5*;KCNQ1 sel pot=45*;KCNQ2 pot conf=-12;Kir2-1 sel=-30
N#Cc1c(Cl)cccc1Oc1ccc(S(=O)(=O)Nc2ccccc2)cc1	i	0.95	.	.
CCOC(=O)C1CCN(C(c2cc3ccc(C)c(C)c3[nH]c2=O)c2nnnn2C2CCCCC2)CC1 (configuration not stated)	i	.	.	.
CC1(C)CC(=O)C(C(C2=C(O)CC(C)(C)CC2=O)c2ccco2)C(=O)C1 (configuration not stated)	i	5.4*	i	i	CHO-K1 ctr=135*;KCNQ1 sel pot=-10;KCNQ2 pot conf=42*;Kir2-1 sel=-44;KCNQ2 W236L pot=i
COc1ccc(-c2cn3nc(SCC(=O)NC4CCCCC4)ccc3n2)cc1	i	.	.	.
COc1ccc(Cl)cc1S(=O)(=O)N(C)CC(=O)N1CCOCC1	i	0.41	.	.
CCCOC(=S)NC(=O)c1sc2ccccc2c1Cl	i	20*	i	312%*	CHO-K1 ctr=22*;KCNQ1 sel pot=-12;KCNQ2 pot conf=55*;Kir2-1 sel=-12;KCNQ2 W236L pot=i
COc1cc(C)nc(NCc2ccccc2)n1	i	.	.	.
COc1ccc(C(=O)Nn2c(SCc3cccc([N+](=O)[O-])c3)nc3ccccc3c2=O)cc1	i	.	.	.
CC1(C)C(=O)OC(c2c3ccccc3cc3ccccc23)C(C)(C)C1=O (configuration not stated)	i	6.2*	i	i	CHO-K1 ctr=12*;KCNQ1 sel pot=90*;KCNQ2 pot conf=-6;Kir2-1 sel=-31
Cc1cc(N2CCCCC2)nc(SCC(=O)c2ccccc2)n1	i	.	.	.
CCOC(=O)COc1ccc(S(=O)(=O)N2CCc3ccccc3C2)cc1	i	.	.	.
CN(C)CC1CCCCC1C1(O)c2ccccc2CSc2sccc21 (configuration not stated)	i	1.5	69%*	i
COc1ccc2cc(CN(Cc3ccco3)Cc3nnnn3C3CCCCC3)c(=O)[nH]c2c1	i	2.5	.	.
Cc1cccc(CSc2nnc(CCNC(=O)OC(C)(C)C)o2)c1	i	.	33%*	i
N#C/C(=C\c1cc(Cl)ccc1O)C(=O)NC1CCCCC1	i	.	.	.
CC1=NN(C(=O)c2nn(C)cc2Br)C(O)(C(F)(F)F)C1 (configuration not stated)	i	.	.	.

Screens deposited in PubChem by Johns Hopkins Ion Channel Center.
